About 8,800 targets were measured; listed, in parts, are those with a hit and a random draw of the rest. About 0.5% of all pairs of compound and target were hits.
What was measured:
Test in all cases: log2 fold change, soluble protein after heating vs DMSO (PISA); higher = thermal stabilisation; K562 lysate, 10 uM; active = over 0.2 and 3.5 SD of the protein, either way, in both replicates (recomputed)
[1] = compound: C1=CC=C(C=C1)[C@H](COC2=CC3=C(C=C2)NC(=O)N3)NC(=O)C4=CC=CN(C4=O)CC5=CC(=C(C=C5)F)F
Method in brief: (§1)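 Log-two fold change in thermal stability relative to solvent controls is reported from duplicates. For each sample, crude K562 extract from dounce-homogenised pellets in PBS pH 7.4 with 1 mM MgCl2, at 1 mg/mL protein, was treated with 10 μM compound for 30 min. Aliquots heated for 3 min across 48°C-58°C were pooled, brought to 0.5% NP-40 at 4°C and cleared at 21,000xg for 90 min. The supernatant was quantified by TMTpro 16plex LC-MS/MS with channel sums equalised.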

[2] = compound: CC1=C(SC2=C1C(=N[C@H](C3=NN=C(N32)C)CC(=O)N)C4=CC=C(C=C4)Cl)C
Method in brief: as §1

[3] = compound: CC1=C2C(=CC=C1)N=C(N(C2=O)C3=CC=CC=C3C)CN4C=NC5=C(N=CN=C54)N
Method in brief: as §1

[4] = compound: Cc1sc2c(c1C)C(c1ccc(Cl)cc1)=N[C@@H](CC(=O)OC(C)(C)C)c1nnc(C)n1-2
Method in brief: as §1

[5] = compound: c1ccc([C@@H]2C[C@H]2NC2CCNCC2)cc1
Method in brief: as §1

Measured: log2 fold change

PIKFYVE (UniProt Q9Y2I7)
inactive: [1] -0.005 | [2] 0.007 | [3] 0.016 | [4] 0.054 | [5] -0.03

PPP2R5C isoform 4 (UniProt Q13362)
inactive: [1] -0.057 | [2] 0.003 | [3] 0.021 | [4] -0.103 | [5] 0.021

PHKA2 (UniProt P46019)
inactive: [1] -0.111 | [2] 0.028 | [3] 0.052 | [4] 0.021 | [5] 0.038

PHKG2 (UniProt P15735)
inactive: [1] 0.039 | [2] -0.038 | [3] -0.037 | [4] -0.002 | [5] -0.022

PDAP1 (UniProt Q13442)
UniProt Q13442, sequence (Q13442 whole entry, looked up): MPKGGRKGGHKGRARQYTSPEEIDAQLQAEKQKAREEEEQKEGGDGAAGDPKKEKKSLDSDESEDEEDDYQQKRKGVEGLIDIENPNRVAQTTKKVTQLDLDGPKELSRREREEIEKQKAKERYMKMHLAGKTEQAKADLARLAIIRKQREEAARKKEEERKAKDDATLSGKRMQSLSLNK
inactive: [1] 0.004 | [2] 0.042 | [3] 0.008 | [4] 0.084 | [5] -0.112

PTGES2 (UniProt Q9H7Z7)
UniProt Q9H7Z7, sequence (Q9H7Z7 whole entry, looked up): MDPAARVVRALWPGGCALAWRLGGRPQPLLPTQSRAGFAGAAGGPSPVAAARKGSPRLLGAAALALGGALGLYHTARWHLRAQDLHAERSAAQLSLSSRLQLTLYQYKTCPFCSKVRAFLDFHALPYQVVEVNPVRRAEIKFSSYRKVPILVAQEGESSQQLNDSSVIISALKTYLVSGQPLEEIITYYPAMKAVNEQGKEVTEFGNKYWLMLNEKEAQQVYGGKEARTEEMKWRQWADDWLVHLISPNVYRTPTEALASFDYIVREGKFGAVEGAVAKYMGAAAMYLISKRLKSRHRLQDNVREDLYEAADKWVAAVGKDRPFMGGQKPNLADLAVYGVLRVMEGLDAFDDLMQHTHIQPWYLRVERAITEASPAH
inactive: [1] 0.166 | [2] -0.119 | [3] -0.101 | [4] -0.006 | [5] 0.014

PICALM (UniProt Q13492)
inactive: [1] -0.014 | [2] 0.027 | [3] 0.016 | [4] 0.005 | [5] 0.007

PGGT1B (UniProt P53609)
UniProt P53609, sequence (P53609 whole entry, looked up): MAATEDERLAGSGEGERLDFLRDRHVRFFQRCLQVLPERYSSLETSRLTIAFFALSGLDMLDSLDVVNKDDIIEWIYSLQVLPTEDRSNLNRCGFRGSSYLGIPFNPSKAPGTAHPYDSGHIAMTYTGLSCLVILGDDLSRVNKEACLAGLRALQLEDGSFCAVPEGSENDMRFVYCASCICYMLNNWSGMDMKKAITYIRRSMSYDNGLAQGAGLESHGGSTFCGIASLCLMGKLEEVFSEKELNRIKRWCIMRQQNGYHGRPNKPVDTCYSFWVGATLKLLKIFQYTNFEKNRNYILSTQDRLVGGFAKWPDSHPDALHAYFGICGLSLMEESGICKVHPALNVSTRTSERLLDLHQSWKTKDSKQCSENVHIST
inactive: [1] -0.055 | [2] 0.021 | [3] -0.013 | [4] -0.004 | [5] 0.064

PUF60 (UniProt Q9UHX1)
inactive: [1] -0.017 | [2] 0.006 | [3] 0.004 | [4] 0.028 | [5] 0.059

PRKACA (UniProt P17612)
inactive: [1] 0.029 | [2] 0.019 | [3] 0.008 | [4] -0.013 | [5] -0.245

PRKDC (UniProt P78527)
inactive: [1] -0.073 | [2] -0.123 | [3] -0.064 | [4] 0.028 | [5] -0.048

PEF1 (UniProt Q9UBV8)
UniProt Q9UBV8, sequence (Q9UBV8 whole entry, looked up): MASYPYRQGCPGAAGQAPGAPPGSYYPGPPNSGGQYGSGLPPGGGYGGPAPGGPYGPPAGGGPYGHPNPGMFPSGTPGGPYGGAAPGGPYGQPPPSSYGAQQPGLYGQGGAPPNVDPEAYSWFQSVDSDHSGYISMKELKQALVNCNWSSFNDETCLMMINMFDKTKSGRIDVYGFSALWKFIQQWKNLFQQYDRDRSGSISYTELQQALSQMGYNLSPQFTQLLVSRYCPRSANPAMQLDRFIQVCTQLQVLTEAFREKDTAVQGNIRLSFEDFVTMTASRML
inactive: [1] 0.016 | [2] -0.039 | [3] 0.055 | [4] 0.048 | [5] -0.031

PFKFB3 isoform 4 (UniProt Q16875)
inactive: [1] -0.04 | [2] 0.047 | [3] 0.057 | [4] 0.018 | [5] 0.041

PI4K2A (UniProt Q9BTU6)
UniProt Q9BTU6, sequence (Q9BTU6 whole entry, looked up): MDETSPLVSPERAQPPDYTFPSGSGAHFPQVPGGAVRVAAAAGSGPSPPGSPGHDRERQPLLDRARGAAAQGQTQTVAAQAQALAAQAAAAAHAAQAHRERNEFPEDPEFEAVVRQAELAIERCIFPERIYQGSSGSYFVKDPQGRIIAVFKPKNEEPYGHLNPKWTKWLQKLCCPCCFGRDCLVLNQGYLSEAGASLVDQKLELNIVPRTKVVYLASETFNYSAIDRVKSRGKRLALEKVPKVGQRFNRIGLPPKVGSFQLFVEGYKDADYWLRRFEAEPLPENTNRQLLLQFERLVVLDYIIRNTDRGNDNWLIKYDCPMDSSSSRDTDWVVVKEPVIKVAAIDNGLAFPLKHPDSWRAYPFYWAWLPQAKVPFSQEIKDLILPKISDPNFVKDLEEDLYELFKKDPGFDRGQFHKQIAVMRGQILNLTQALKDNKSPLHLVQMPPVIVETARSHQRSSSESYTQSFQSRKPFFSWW
inactive: [1] 0.028 | [2] 0.056 | [3] -0.007 | [4] -0.002 | [5] 0.001

PFKP (UniProt Q01813)
inactive: [1] -0.005 | [2] 0.02 | [3] 0.043 | [4] -0.031 | [5] 0.027

PDIA4 (UniProt P13667)
inactive: [1] -0.004 | [2] -0.006 | [3] -0.009 | [4] 0.002 | [5] 0.037

PPFIA2 (UniProt O75334)
inactive: [1] 0.022 | [2] 0.041 | [3] 0.003 | [4] -0.016 | [5] -0.132

PPT2 isoform 3 (UniProt Q9UMR5)
inactive: [1] 0.01 | [2] -0.03 | [3] -0.046 | [4] -0.048 | [5] -0.08

POLD1 (UniProt P28340)
UniProt P28340, sequence (P28340 whole entry, looked up): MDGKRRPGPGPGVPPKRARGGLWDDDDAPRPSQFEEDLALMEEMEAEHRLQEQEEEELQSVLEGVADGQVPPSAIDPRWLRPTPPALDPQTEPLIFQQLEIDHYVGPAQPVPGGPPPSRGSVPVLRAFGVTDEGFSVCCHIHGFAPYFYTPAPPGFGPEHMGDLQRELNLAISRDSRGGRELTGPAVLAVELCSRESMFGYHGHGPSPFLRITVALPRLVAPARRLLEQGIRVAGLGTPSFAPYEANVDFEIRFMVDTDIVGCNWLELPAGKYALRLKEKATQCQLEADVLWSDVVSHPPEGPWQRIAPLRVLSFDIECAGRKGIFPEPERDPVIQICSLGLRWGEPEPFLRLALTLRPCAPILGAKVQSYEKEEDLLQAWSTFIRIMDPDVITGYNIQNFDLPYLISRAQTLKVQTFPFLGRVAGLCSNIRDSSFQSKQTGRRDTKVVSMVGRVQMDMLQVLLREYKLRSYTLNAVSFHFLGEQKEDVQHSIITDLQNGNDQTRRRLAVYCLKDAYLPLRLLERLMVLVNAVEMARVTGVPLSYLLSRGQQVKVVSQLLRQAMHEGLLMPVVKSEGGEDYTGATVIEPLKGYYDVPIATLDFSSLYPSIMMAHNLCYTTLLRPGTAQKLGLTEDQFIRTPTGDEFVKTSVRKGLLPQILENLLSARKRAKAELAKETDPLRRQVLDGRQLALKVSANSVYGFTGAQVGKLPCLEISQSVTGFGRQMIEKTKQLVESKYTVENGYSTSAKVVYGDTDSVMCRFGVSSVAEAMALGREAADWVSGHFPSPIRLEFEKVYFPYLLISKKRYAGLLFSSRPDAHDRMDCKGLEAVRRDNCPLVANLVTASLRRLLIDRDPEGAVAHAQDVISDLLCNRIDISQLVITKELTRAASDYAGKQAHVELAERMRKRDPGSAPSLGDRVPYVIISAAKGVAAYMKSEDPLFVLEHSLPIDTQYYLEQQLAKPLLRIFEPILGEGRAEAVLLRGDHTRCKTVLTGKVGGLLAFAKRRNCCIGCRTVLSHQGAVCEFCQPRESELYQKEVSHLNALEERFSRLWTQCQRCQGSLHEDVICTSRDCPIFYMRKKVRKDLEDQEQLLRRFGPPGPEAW
inactive: [1] 0.026 | [2] 0.003 | [3] 0.011 | [4] 0.03 | [5] 0.042

PES1 (UniProt O00541)
UniProt O00541, sequence (O00541 whole entry, looked up): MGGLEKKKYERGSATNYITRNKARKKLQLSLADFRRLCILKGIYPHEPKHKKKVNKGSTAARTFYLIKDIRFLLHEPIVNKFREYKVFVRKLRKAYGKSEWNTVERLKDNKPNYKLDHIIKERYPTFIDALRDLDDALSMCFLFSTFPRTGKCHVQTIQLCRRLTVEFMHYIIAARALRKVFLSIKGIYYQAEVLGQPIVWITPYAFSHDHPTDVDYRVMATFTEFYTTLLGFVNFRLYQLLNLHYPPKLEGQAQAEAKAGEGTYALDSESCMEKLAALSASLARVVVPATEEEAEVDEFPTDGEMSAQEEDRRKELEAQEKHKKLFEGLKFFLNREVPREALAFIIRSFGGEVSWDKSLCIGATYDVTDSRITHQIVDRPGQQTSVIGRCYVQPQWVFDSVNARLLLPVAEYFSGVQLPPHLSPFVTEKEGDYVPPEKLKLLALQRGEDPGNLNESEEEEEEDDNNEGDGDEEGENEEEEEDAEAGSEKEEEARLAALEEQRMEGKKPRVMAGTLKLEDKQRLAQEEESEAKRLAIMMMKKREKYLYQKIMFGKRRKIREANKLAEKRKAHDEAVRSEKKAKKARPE
inactive: [1] 0.027 | [2] 0.016 | [3] 0.019 | [4] 0.016 | [5] 0.02

PHKA1 (UniProt P46020)
inactive: [1] 0.033 | [2] 0.02 | [3] 0 | [4] -0.008 | [5] 0.001

PHKB isoform 3 (UniProt Q93100)
UniProt Q93100, sequence (Q93100 whole entry, looked up): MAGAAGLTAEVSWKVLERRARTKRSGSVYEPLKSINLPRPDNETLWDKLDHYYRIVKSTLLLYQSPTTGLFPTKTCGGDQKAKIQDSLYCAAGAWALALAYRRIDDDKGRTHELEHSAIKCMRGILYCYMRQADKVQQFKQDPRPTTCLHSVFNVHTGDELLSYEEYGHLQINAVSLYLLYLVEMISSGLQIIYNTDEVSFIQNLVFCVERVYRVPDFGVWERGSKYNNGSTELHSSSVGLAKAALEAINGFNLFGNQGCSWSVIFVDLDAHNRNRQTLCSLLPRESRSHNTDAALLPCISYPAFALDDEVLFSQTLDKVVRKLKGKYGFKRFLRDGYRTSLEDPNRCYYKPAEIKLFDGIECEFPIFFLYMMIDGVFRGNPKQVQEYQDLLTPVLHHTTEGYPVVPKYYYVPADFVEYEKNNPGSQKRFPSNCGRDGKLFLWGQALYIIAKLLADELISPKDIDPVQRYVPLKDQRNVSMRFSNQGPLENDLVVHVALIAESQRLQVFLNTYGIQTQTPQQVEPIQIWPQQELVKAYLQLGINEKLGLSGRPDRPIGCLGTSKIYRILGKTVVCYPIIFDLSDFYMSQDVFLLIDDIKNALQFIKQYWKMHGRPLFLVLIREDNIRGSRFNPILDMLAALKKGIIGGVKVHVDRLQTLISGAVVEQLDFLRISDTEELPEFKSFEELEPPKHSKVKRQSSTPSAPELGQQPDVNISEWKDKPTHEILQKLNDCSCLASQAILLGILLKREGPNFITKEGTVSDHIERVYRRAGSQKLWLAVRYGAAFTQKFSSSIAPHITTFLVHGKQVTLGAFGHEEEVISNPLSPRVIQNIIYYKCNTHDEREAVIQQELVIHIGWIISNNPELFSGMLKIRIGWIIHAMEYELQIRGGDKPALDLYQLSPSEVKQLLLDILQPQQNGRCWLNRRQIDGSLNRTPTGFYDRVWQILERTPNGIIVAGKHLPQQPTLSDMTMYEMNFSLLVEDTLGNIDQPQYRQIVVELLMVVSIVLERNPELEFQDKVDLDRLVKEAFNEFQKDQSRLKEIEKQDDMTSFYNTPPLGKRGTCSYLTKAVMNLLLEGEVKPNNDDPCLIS
inactive: [1] 0.015 | [2] 0.011 | [3] 0.042 | [4] -0.012 | [5] -0.066

PI4KA (UniProt P42356)
inactive: [1] -0.08 | [2] -0.012 | [3] 0.057 | [4] -0.019 | [5] -0.018

PTPN7 isoform 3 (UniProt P35236)
UniProt P35236, sequence (P35236 whole entry, looked up): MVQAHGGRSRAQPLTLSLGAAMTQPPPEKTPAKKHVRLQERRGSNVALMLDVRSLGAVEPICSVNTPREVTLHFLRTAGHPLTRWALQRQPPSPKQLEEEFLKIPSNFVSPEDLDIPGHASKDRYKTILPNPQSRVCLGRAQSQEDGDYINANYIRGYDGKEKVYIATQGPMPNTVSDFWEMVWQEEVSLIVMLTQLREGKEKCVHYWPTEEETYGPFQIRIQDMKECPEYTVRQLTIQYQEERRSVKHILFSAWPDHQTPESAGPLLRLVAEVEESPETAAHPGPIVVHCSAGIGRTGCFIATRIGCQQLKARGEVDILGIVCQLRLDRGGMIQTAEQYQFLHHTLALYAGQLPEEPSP
inactive: [1] -0.028 | [2] 0.002 | [3] -0.031 | [4] 0.015 | [5] -0.012
